Source: PubChem BioAssay (SRMLSC)
Autofluor 339 = intrinsic fluorescence of library compounds, ex339/em460 – biochemical, MLSMR library, data from DPM-DC assay, artefact control, profiling panel | compound autofluorescence, ex339/em460 nm, NADH buffer; hits give high values; 1 = no-compound wells, NADH background | fluorescence fold increase at 10 µM | 5.5% of 65,000 active | AID 709;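 active = at 10 µM, mean starting fluorescence two-fold or more over control wells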;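 also: signal is the first read of a kinetic run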
MK inhibit = S. pneumoniae mevalonate kinase inhibition; purified MK, PK/LDH-coupled NADH absorbance 340 nm; inhibition, % at 10 µM; 0.48% of 65,000 active;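 active = ranked among the strongest by inhibition in the single 10 µM screen, a fixed top-ranked set picked for dose follow-up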
Spn PMK inh = S. pneumoniae PMK inhibition. purified PMK, PK/LDH-coupled NADH absorbance 340 nm. inhibition, % at 10 µM. 0.49% of 65,000 active;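 active = top-ranked compounds by inhibition in the single 10 µM screen, taking a fixed number of the strongest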
NADH coupling = inhibition of NAD/NADH coupling enzymes, library profiling. coupled PK/LDH NADH assays, four targets. IC50, µM (titrated, usually from 10 µM). 0.02% of 65,000 active. AID 774;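 active = single-dose screening hits from any of four coupled enzyme assays that gave an IC50 when retested across doses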;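 also: the DPM-DC format reads NADH fluorescence rather than 340 nm absorbance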
DPM-DC inhibit = blocks S. pneumoniae diphosphomevalonate decarboxylase | purified DPM-DC, PK/LDH coupled NADH fluorescence | calls only at 10 µM | 0.49% of 65,000 active | AID 556;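 active = the 320 compounds with the highest percent inhibition in the single-dose primary screen, excluding strongly autofluorescent ones, cut at about 32% in these data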;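 also: kinetic rate of NADH fluorescence loss reporting ADP formed by the decarboxylase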
Abs 340nm = compound absorbs light at 340 nm; fold change at 10 µM; compound absorbance at 340 nm, fold over control; 65,000 tested, under 10 active;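 active = at 10 µM dose, initial 340 nm absorbance at least 2 fold that of control wells; inactive = change under 2 fold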;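 also: initial absorbance extrapolated from kinetic A340 decline of NADH oxidation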
Numbers stand for hits; – = inactive; · = no result given; + = active, no number. In the library only some 6.5% were active in any assay of this set; here they are far more common.

SMILES	Autofluor 339	MK inhibit	Spn PMK inh	NADH coupling	DPM-DC inhibit	Abs 340nm
COC(=O)c1cc(NCc2ccccc2F)ccc1N1CCOCC1	–	–	–	–	–	–
Cc1nn(-c2ccccc2)c2sc(C(=O)O)cc12	–	–	–	–	–	–
CCOC(=O)c1cc2sc(C)cc2n1CC(=O)N1CCN(C(=O)c2ccco2)CC1	–	42	–	–	–	–
CCCN(CCC)S(=O)(=O)c1ccc(C(=O)Nc2nnc(-c3cc(OC)cc(OC)c3)o2)cc1	–	–	–	–	–	–
COCCNC(=O)C(c1ccc(C)o1)N(C(=O)c1snc(C(N)=O)c1N)c1cccc(C)c1 (stereo not drawn)	2.5	–	–	–	–	–
Cc1ccc(C)c(S(=O)(=O)c2c(N)n(/N=C/c3ccco3)c3nc4ccccc4nc23)c1	2.1	–	–	–	–	–
CS(=O)(=O)N1CCCC(C(=O)NCc2cccs2)C1 (stereo not drawn)	–	–	25.0	–	–	–
Cc1cc(N2CCN(C(=O)c3ccco3)CC2)n2ncnc2n1	–	42	–	–	–	–
CC(=O)Nc1ccc(NC(=O)c2c(C)nc3ccccn23)cc1	–	–	–	–	–	–
CCOc1ccccc1Oc1coc2cc(OC(=O)c3ccco3)ccc2c1=O	–	–	–	–	–	–
COc1ccc2[nH]c(=O)c(CN(C)C(=O)c3ccncc3)cc2c1	2	–	–	–	–	–
COc1cccc(NC(=O)CCS(=O)(=O)c2cccs2)c1	–	–	–	–	–	–
COc1cc2c(cc1OC)CN(C(=O)CSc1nnc(C)s1)CC2	–	–	–	–	–	–
CCS(=O)(=O)N1CCN(C2CCC(C)CC2)CC1 (stereo not drawn)	–	61.0	–	–	–	–
C=CCn1c(SCC(=O)/C(C#N)=C(\C)N)nnc1C1CCCCC1	–	–	–	–	–	–
O=C(CN1C(=O)C2C3C=CC(C3)C2C1=O)Nc1ccc2nccnc2c1 (stereo not drawn)	2.1	–	–	–	·	–
COC(=O)C1=C(NC(=O)c2cccc(C)c2)CCS1	–	–	–	–	–	–
COc1ccc(-c2cc(O)cc(O)c2)cc1	–	–	–	–	–	–
COc1cc(-c2nnc(SCC(=O)c3ccccc3)o2)cc(OC)c1OC	–	–	–	–	–	–
O=C(CN(CCN1CCOCC1)C(=O)Cn1nnc(-c2ccc(F)cc2)n1)NC1CCCCC1	3.6	–	–	–	·	–
CCOC(=O)N1CCN(Cc2nc3c(c(=O)[nH]c(=O)n3C)n2Cc2cc(C)ccc2C)CC1	–	–	–	–	–	–
Cc1cc(C)cc(N2CC34C=CC(O3)C(C(=O)OCC(=O)NCc3ccco3)C4C2=O)c1 (stereo not drawn)	–	–	–	–	–	–
Cc1cc(C)nc(NS(=O)(=O)c2ccc(N3C(=O)C4CC=C(Cl)CC4C3=O)cc2)n1 (stereo not drawn)	–	–	–	–	–	–
O=C(c1cc(-c2ccco2)on1)N1CCCc2ccccc21	–	50	31	–	–	–
COc1ccc2cc(CN(Cc3cccnc3)Cc3nnnn3Cc3ccccc3)c(=O)[nH]c2c1	–	–	–	–	–	–
SMILES	Autofluor 339	MK inhibit	Spn PMK inh	NADH coupling	DPM-DC inhibit	Abs 340nm
OCCN(CCO)c1nc(N2CCCCC2)c2nc(N(CCO)CCO)nc(N3CCCCC3)c2n1	2.2	–	–	–	·	–
COc1ccc2c(c1)c(=O)oc1cc(OCC(=O)N3CCCC(C)C3)ccc12 (stereo not drawn)	3.9	–	–	–	·	–
COc1ccc2nc3oc(C(=O)N4CCC(C(N)=O)CC4)cc3cc2c1	5.11	–	–	–	·	–
Cc1cc(C)c(C#N)c(N2CCSCC2)n1	2.7	–	–	–	–	–
C=CCn1cnc2c(c1=O)c1nc3ccccc3nc1n2/N=C/c1cc(OC)c(OC)c(OC)c1	–	–	–	–	–	–
CCCCS(=O)(=O)NC1=NCN(Cc2ccco2)CN1	–	–	–	–	–	–
O=C(CSc1ncnc2c1nnn2-c1ccc(F)cc1)N1CCN(c2ccccc2)CC1	–	–	–	–	–	–
COC(=O)CS(=O)(=O)c1ccc2c(c1)CC(=O)N2	–	–	–	–	–	–
O=C1NC(c2ccc3c(c2)OCO3)Nc2ccccc21 (stereo not drawn)	4.8	–	–	–	·	–
O=C(Cc1ccccc1)N1CCCC(c2nc(-c3cccs3)no2)C1 (stereo not drawn)	–	–	–	–	–	–
CCCCCn1c(CN2CCN(C)CC2)nc2c1c(=O)n(C)c(=O)n2C	–	–	–	–	–	–
CN(C)CCN(C)Cc1ccc2c(c1)Cc1ccccc1-2	–	–	–	–	–	–
N#CNC1=NCN(Cc2ccccc2)CN1	–	–	–	–	–	–
CCOc1ccccc1N(C(=O)c1snc(C(N)=O)c1N)C(C(=O)NC1CCCC1)c1ccco1 (stereo not drawn)	2.4	–	·	–	–	–
O=C(Cc1ccc(Cl)cc1)Nc1ccc(-c2nnc(-c3ccco3)o2)cc1	–	–	–	–	–	–
O=C(CCn1c(=O)c2ccccc2n(Cc2cc(=O)n3ccccc3n2)c1=O)NCc1ccco1	2.2	–	–	–	–	–
CCCNC(=O)Cn1cnc2sc(C(=O)NCCN(CC)CC)c(C)c2c1=O	–	–	–	–	–	–
c1coc(CNc2ncnc3nc[nH]c23)c1	–	–	–	–	–	–
CCOc1ccccc1CNc1ccc(N2CCOCC2)c(C(=O)O)c1	2.2	–	–	–	–	–
CN(C)C(=O)N1CCC(C(=O)NCc2cccs2)CC1	–	–	–	–	+	–
CCC(=O)Nc1c(OC(=O)CC)ccc2c(C)cc(=O)oc12	2.1	–	–	–	·	–
CCOc1ccc2[nH]c(=O)c(CN(CCO)C(c3nnnn3C3CCCCC3)C(C)C)cc2c1 (stereo not drawn)	–	–	–	–	–	–
O=C(Cn1ccc2ccccc2c1=O)NCCC(=O)NC1CCN(Cc2ccccc2)CC1	–	–	–	–	–	–
CCn1c(SCC(=O)c2[nH]c(C)c(C(C)=O)c2C)nnc1-c1cccs1	–	–	27.0	–	–	–
CCOC(=O)c1c(C)nc2ccccn12	–	–	–	–	–	–
SMILES	Autofluor 339	MK inhibit	Spn PMK inh	NADH coupling	DPM-DC inhibit	Abs 340nm
O/N=C(\c1ccc(Cl)cc1)c1cc2ccccc2o1	–	–	–	–	–	–
Cc1c(NC(=O)CSc2nc3ccccc3n2C)c(=O)n(-c2ccccc2)n1C	–	–	–	–	–	–
CC(C)CNc1oc(-c2ccc(F)cc2)nc1C#N	2.4	–	–	–	·	–
CC(C)n1c(=N)c(C(=O)NCCc2ccccc2)cc2c(=O)n3ccccc3nc21	5.1	–	–	–	·	–
O=c1cc(CSc2ccc(Cl)cc2)nc(N2CCCCC2)[nH]1	–	–	–	–	–	–
CCOC(=O)c1c(NC(=O)c2nn(CC)cc2Br)sc2c1CCCCC2	3.6	–	–	–	·	–
CCn1c2c(c3cc(C(=O)O)ccc31)CCCC2=O	2.6	–	–	–	+	–
CCC(=O)Nc1ccc(-c2nnc(-c3ccccc3)o2)cc1	2.4	–	–	–	·	–
O=C(Cn1ncc2c1-c1ccccc1OC2)Nc1ccc(Cl)cn1	–	–	–	–	–	–
